From PubChem BioAssay (Tox21)
A number with no mark means an inactive call. Records with an inconclusive call do not appear. Entries that show only a call come without a potency. Active and inactive are the calls of the source. Unless noted, calls come from the whole dose curve; as a rule, active = well fitted curve in the direction sought with a large enough effect in the repeat runs; inconclusive = weak or mixed curves; inactive = no such curve, though single readings can be large; an effect the other way counts as inactive or inconclusive.

Assays:
[1] = qHTS assay to identify small molecule agonists of the hypoxia (HIF-1) signaling pathway - cell viability counter screen (AID 1224844; calls by dose curve; note: nearly all actives have a fitted effect of over 50% in size; note: potency is the fitted concentration of half-maximal effect)
Method in brief: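 Multiplexed with the HRE beta-lactamase assay, this viability read used CellTiter-Glo luminescence (30 min, RT) on HRE-bla ME-180 cells treated 17 hrs with compounds in 0.5% dialyzed FBS medium.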

[2] = qHTS assay to identify small molecule agonists of H2AX (AID 1224845; active = well fitted activation curve with a large enough effect in the signal ratio in the repeat runs, not every such curve was filed as active; the % refers to the signal ratio)
Method in brief: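 Wild-type CHO-K1 cells, plated overnight, exposed 3hr at 37C to 15 concentrations (0.76% DMSO final). Lysed, then HTRF anti-pH2AX (S139) cryptate and anti-H2AX-d2 antibodies, 24 hr room temperature; 665/620 nm emission read.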

[3] = qHTS assay to identify small molecule agonists of the hypoxia (HIF-1) signaling pathway (AID 1224846; active = well fitted activation curve with a large enough effect in the signal ratio in the repeat runs, not every such curve was filed as active; the % refers to the signal ratio)
Method in brief: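 Hypoxia-pathway activation was scored as increased beta-lactamase from an HRE-controlled reporter in ME-180 cells; plated at 2,000 cells per well with 0.5% dialyzed FBS, they were exposed 17 hrs to compounds and then given CCF4-AM.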

[4] = qHTS assay to identify small molecule agonists of H2AX - cell viability counter screen (AID 1224847; calls by dose curve; note: nearly all actives have a fitted effect of over 30% in size; note: potency is the fitted concentration of half-maximal effect)
Method in brief: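 Quantitative HTS viability measurement: CHO-K1 wild-type cells in serum (10% FBS) medium, short 3 hr drug exposure at 37C with 0.76% DMSO, CellTiter-Glo luminescent detection.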

[5] = qHTS assay to identify small molecule antagonists of the estrogen related receptor (ERR) signaling pathway from Tox21 library (AID 1224848); note: nearly all actives have a fitted effect of over 50% in size; note: potency is the fitted concentration of half-maximal effect
Method in brief: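 ERR reporter cell line (from NTP) seeded 2,000 cells/well, rested 6 h at 37 C/5% CO2, then pin-dosed with compounds in DMSO. After 18 h at 37 C, ONE-Glo added; luminescence read after 30 min at room temperature.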

[6] = qHTS assay to identify small molecule agonists of the estrogen related receptor (ERR) signaling pathway from Tox21 library (AID 1224849; calls by dose curve; note: nearly all actives have a fitted effect of over 15% in size); conditions: ERR reporter cell line, ONE-Glo luciferase, 18 h; at 92.4 µM (top of the series) unless noted
Method in brief: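 Six hours post-seeding at 37 C/5% CO2, ERR cells receive DMSO-solubilised compounds; after 18 h at 37 C, ONE-Glo reagent is applied and luminescence recorded.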

[7] = qHTS RealTime-Glo MT Cell Viability Assay in HepG2 cells - 24 hour (AID 1224867); note: nearly all actives have a fitted effect of over 50% in size
Method in brief: (§1)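 Tox21 10K library screened in qHTS format on HepG2 cells carrying RealTime-Glo reagents. Compounds were added after a 5 h preincubation, and the luminescent signal from continuous culture was measured repeatedly during 40 h treatment.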

[8] = qHTS RealTime-Glo MT Cell Viability Assay in HEK293 cells - 32 hour (AID 1224868); note: top concentration of the series differs between compounds; nearly all actives have a fitted effect of over 50% in size
Method in brief: (§2)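 Luminescence generated by NanoLuc from substrate produced by living HEK293 cells served as the viability signal. Each value reflects the reading at its stated time point during continuous 40 h compound exposure at 37 C.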

[9] = A CellTox Green Cytotoxicity Assay to monitor cytotoxicity in HEK293 cells - 0 hour (AID 1224869); note: nearly all actives have a fitted effect of over 50% in size
Method in brief: (§3)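 Seeding of HEK293 cells together with cytotoxicity dye preceded a 5 h incubation at 37 C/5% CO2. Test compounds in DMSO were then added and fluorescence monitored across 40 h.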

[10] = qHTS RealTime-Glo MT Cell Viability Assay in HepG2 cells - 40 hour (AID 1224870); note: nearly all actives have a fitted effect of over 50% in size
Method in brief: (§4)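 HepG2 cells (600/well) mixed with RealTime-Glo MT reagent, settled 5 h at 37 C/5% CO2 before compound addition. Nonlytic NanoLuc luminescence from viable-cell prosubstrate reduction read repeatedly during 40 h treatment at 37 C.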

[11] = A CellTox Green Cytotoxicity Assay to monitor cytotoxicity in HEK293 cells - 40 hour (AID 1224871); note: nearly all actives have a fitted effect of over 45% in size
Method in brief: as §3

[12] = qHTS RealTime-Glo MT Cell Viability Assay in HEK293 cells - 16 hour (AID 1224872)
Method in brief: as §2

[13] = qHTS RealTime-Glo MT Cell Viability Assay in HepG2 cells - 8 hour (AID 1224873); note: nearly all actives have a fitted effect of over 55% in size
Method in brief: as §4

[14] = qHTS RealTime-Glo MT Cell Viability Assay in HEK293 cells - 40 hour (AID 1224874); conditions: RealTime-Glo luminescence; max response: active compounds read low; note: nearly all actives have a fitted effect of over 50% in size
Method in brief: (§5)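 Tox21 screen in HEK293 using RealTime-Glo MT chemistry, with cells and reagent co-dispensed. Luminescence proportional to viable cell number was captured at intervals during 40 h compound exposure at 37 C.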

[15] = A CellTox Green Cytotoxicity Assay to monitor cytotoxicity in HEK293 cells - 24 hour (AID 1224875); note: nearly all actives have a fitted effect of over 45% in size
Method in brief: as §3

[16] = A CellTox Green Cytotoxicity Assay to monitor cytotoxicity in HepG2 cells - 16 hour (AID 1224876); note: nearly all actives have a fitted effect of over 45% in size
Method in brief: (§6)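 Nonlytic assay: viable cells exclude the dye, so fluorescence scales with cell death. HepG2 at 600 cells/well, compounds added after 5 h, signal read across 40 h.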

[17] = qHTS RealTime-Glo MT Cell Viability Assay in HepG2 cells - 32 hour (AID 1224877); note: nearly all actives have a fitted effect of over 55% in size
Method in brief: as §1

[18] = A CellTox Green Cytotoxicity Assay to monitor cytotoxicity in HepG2 cells - 24 hour (AID 1224878); note: nearly all actives have a fitted effect of over 45% in size
Method in brief: as §6

[19] = A CellTox Green Cytotoxicity Assay to monitor cytotoxicity in HepG2 cells - 40 hour (AID 1224879); note: nearly all actives have a fitted effect of over 40% in size
Method in brief: as §6

[20] = qHTS RealTime-Glo MT Cell Viability Assay in HEK293 cells - 0 hour (AID 1224880)
Method in brief: as §5

Compound	Potency [1]	Potency [2]	Potency [3]	Potency [4]	Potency [5]	activity change, positive = activation [6]	Potency [7]	Potency [8]	Potency [9]	Potency [10]	Potency [11]	Potency [12]	Potency [13]	max response [14]	Potency [15]	Potency [16]	Potency [17]	Potency [18]	Potency [19]	Potency [20]
OC[C@H]1O[C@@H](OCCc2ccc(O)cc2)[C@H](O)[C@@H](O)[C@@H]1O	inactive	inactive	inactive	inactive	inactive	4.76% [at 42.5 µM]	inactive	inactive	inactive	inactive	inactive	inactive	inactive	7.46%	inactive	inactive	inactive	inactive	inactive	inactive
CCC(C)O (stereo not drawn)	inactive	inactive	inactive	inactive	inactive	0.0918%	inactive	–	–	inactive	–	inactive	inactive	7.73%	inactive	inactive	inactive	inactive	inactive	inactive
NS(=O)(=O)c1ccc(N2CCCCS2(=O)=O)cc1	inactive	inactive	inactive	inactive	inactive	5.22% [at 42.5 µM]	inactive	inactive	inactive	inactive	–	inactive	inactive	-0.0797%	inactive	inactive	inactive	inactive	inactive	inactive
OC(C#CCN1CCCC1)(c1ccccc1)c1ccccc1	inactive	inactive	inactive	inactive	inactive	-10.1% [at 42.5 µM]	–	inactive	inactive	inactive	inactive	inactive	inactive	-8.96%	inactive	inactive	inactive	inactive	inactive	inactive
CCCCCCCCCCCc1ccccc1	inactive	inactive	inactive	inactive	–	–	inactive	inactive	inactive	inactive	inactive	inactive	inactive	-1.2%	inactive	inactive	inactive	inactive	inactive	inactive
CC(C)OC(=O)C(C)N(C(=O)c1ccccc1)c1ccc(F)c(Cl)c1 (stereo not drawn)	inactive	inactive	inactive	56.6 µM (active)	17.2 µM (active)	-51.7%	inactive	inactive	inactive	inactive	inactive	inactive	inactive	-29.8%	inactive	inactive	inactive	inactive	inactive	inactive
O=C1OC(CN2CCOCC2)CN1/N=C/c1ccc([N+](=O)[O-])o1 (stereo not drawn)	inactive	inactive	inactive	inactive	–	–	inactive	inactive	inactive	inactive	inactive	inactive	inactive	-0.929%	inactive	inactive	inactive	inactive	inactive	inactive
CCc1c(C(=O)NN2CCCCC2)nn(-c2ccc(Cl)cc2Cl)c1-c1ccc(Br)cc1	21.9 µM (active)	inactive	inactive	inactive	1.22 µM (active)	-62%	–	–	inactive	–	–	inactive	–	–	inactive	inactive	–	inactive	inactive	inactive
O=C1[C@H]2CCCC[C@H]2C(=O)N1CCCCN1CCN(c2nsc3ccccc23)CC1	inactive	inactive	inactive	inactive	26.6 µM (active)	-38.9% [at 42.5 µM]	inactive	–	inactive	inactive	–	–	–	–	inactive	–	inactive	inactive	inactive	inactive
Nc1ncn([C@H]2C[C@H](O)[C@@H](CO)O2)c(=O)n1	inactive	inactive	inactive	inactive	–	–	inactive	inactive	inactive	inactive	inactive	inactive	inactive	2.14%	inactive	–	inactive	inactive	inactive	inactive
CC1=CC=C(C(C)C)CC1	inactive	inactive	inactive	inactive	–	–	inactive	inactive	inactive	inactive	inactive	inactive	inactive	1.32%	inactive	inactive	inactive	–	inactive	inactive
CC(=O)NO	inactive	inactive	inactive	inactive	–	–	–	inactive	inactive	inactive	inactive	inactive	inactive	2.23%	inactive	inactive	–	inactive	inactive	inactive
CCOC(=O)C(F)(F)F	inactive	inactive	inactive	inactive	–	–	inactive	inactive	inactive	inactive	inactive	inactive	inactive	6.21%	inactive	–	–	–	inactive	inactive
CCCCC(CC)COC(=O)COc1ccc(Cl)cc1Cl (stereo not drawn)	inactive	inactive	inactive	inactive	–	–	inactive	inactive	–	inactive	inactive	inactive	–	11%	inactive	inactive	inactive	–	inactive	inactive
